# Screening results deposited in PubChem by National Center for Advancing Translational Sciences (NCATS).
# Only some compounds are listed: those with a hit (about 10% of all), similar ones and a draw of the others.
# JMJD2A Tudor inh: inhibitors of human JMJD2A Tudor domain | AID 504339 | 390,000 tested, 4.4% active | Potency, µM (highest dose often 114 µM), without a hit: at the top dose activity change, negative = inhibition, actives largely listed as inhibitors | O75164 | AlphaScreen JMJD2A-Tudor / H3K4me3 peptide binding; note: % is set by controls: 0 for no effect and ±100 for the full control effect; nearly all actives have a fitted effect of over 50% in size
# BAZ2B inh: BAZ2B (human) inhibition | Q9UIF8 | AlphaScreen BAZ2B-H3K14Ac peptide displacement | Potency, µM (doses to about 114 µM), for the others: at the highest dose activity change, negative = inhibition, most hits filed as inhibitors | 360,000 tested, 4.4% active | AID 504333; note: % is set by controls: 0 for no effect and ±100 for the full control effect; nearly all actives have a fitted effect of over 60% in size
#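 AlphaScreen displacement: compounds (up to 110uM) incubated 30 min at room temperature with a preformed 50 nM BAZ2B/50 nM biotinylated H3K14Ac peptide complex in PBS pH 7.4 with Tween-20. Donor and acceptor beads at 10 ug/mL final added, 20 min light-protected before reading.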
# HP1b binding inh: inhibitors of HP1-beta chromodomain binding to methylated histone tails; Potency, µM (series often up to 114 µM), for inactives: at the highest dose activity change, negative = inhibition, actives largely listed as inhibitors; P83916; AlphaScreen HP1-beta / biotin-H3K9me3 peptide binding; AID 540317; 390,000 tested, 0.56% active; note: nearly all actives have a fitted effect of over 70% in size
#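 AlphaScreen: HP1-beta (50 nM) preformed 30 min with biotin-H3(1-18)K9me3 peptide (50 nM) in PBS pH 7.4, 0.01% Tween-20. Compound added for 30 min at RT, then streptavidin donor/nickel chelate acceptor beads (10 ug/mL) for 30 min.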
# G9a block: G9a (human) methyltransferase inhibition. Q96KQ7. G9a H3K9 monomethylation, AlphaScreen, 2 h. Potency, µM (top dose mostly 102 µM), for inactives: at the top dose activity, negative = inhibition, most hits filed as inhibitors. 350,000 tested, 8.8% active; note: % is set by controls: 0 for no effect and ±100 for the full control effect; nearly all actives have a fitted effect of over 75% in size
#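 AlphaScreen read-out: biotin-H3K9 peptide (500 nM) methylation by 20 nM enzyme with 20 uM SAM, 2 h at room temperature after 15 min compound preincubation; anti-monomethyl H3K9 antibody plus donor/acceptor beads, 10 min dark.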
# GLS inhibitor: blocks human kidney-isoform glutaminase activity | O94925 | GLS enzymatic activity, qHTS titration | Potency, µM (highest dose often 45.5 µM), without a hit: at the highest dose activity change, negative = inhibition, hits mostly inhibitors | 410,000 tested, 0.21% active | AID 624170; note: % is set by controls: 0 for no effect and ±100 for the full control effect
# Target sequence (O94925 whole entry, looked up, canonical isoform): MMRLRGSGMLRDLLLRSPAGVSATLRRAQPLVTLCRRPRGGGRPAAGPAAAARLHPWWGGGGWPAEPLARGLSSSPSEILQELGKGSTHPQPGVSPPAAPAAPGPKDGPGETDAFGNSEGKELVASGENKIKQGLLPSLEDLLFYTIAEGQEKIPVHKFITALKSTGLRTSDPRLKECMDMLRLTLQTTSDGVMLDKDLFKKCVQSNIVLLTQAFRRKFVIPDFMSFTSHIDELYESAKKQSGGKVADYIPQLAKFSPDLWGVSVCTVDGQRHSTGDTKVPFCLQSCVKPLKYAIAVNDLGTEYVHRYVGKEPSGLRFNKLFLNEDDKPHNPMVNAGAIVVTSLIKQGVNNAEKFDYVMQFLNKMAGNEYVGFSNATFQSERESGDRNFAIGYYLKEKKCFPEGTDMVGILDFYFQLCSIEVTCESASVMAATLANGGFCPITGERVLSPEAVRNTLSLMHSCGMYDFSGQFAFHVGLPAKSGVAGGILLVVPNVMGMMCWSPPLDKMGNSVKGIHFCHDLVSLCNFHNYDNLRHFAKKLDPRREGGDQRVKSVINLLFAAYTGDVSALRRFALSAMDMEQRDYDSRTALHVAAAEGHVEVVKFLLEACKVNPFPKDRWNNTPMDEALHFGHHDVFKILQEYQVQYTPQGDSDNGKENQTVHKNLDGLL
#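 Coupled fluorescence readout: glutamate oxidase/HRP/Amplex Red detect glutamate formed by hKGA from L-glutamine (1 mM solution added). Buffer 45 mM KH2PO4 pH 8.2, 0.02% Tween-20; reads at t0 and 30 min RT.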
# L3MBTL1 block: inhibitors of human L3MBTL1; Q9Y468; AlphaScreen L3MBTL1–H3K9me1 peptide binding; Potency, µM (series often up to 57.1 µM), inactives show top-dose activity, negative = inhibition, usual class: inhibitors; 230,000 tested, 0.66% active; AID 485360; note: % is set by controls: 0 for no effect and ±100 for the full control effect; nearly all actives have a fitted effect of over 60% in size
#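 L3MBTL1 50 nM + b-AHA-H3(1-15)K9me1 75 nM, 30 min RT; compound added, 30 min RT; streptavidin donor/Ni-chelate acceptor beads 10 ug/mL each final, 30 min RT dark; AlphaScreen read.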
# Active calls of the source: *; ? = inconclusive; . = no result given; ! = a repeat was not active; [ ] = dose if it differs, or a comment. Calls come from the whole dose curve; as a rule, active = well fitted curve in the direction sought with a large enough effect; inconclusive = small, poorly fitted or top-dose-only effect, or another doubt; inactive = no such curve, though single readings can be large; an effect the other way counts as inactive or inconclusive. Potency is the fitted concentration of half-maximal effect.
SMILES,JMJD2A Tudor inh,BAZ2B inh,HP1b binding inh,G9a block,GLS inhibitor,L3MBTL1 block
CC(=O)N1CCc2cc(CNS(=O)(=O)c3ccc(Cl)s3)ccc21,-1%,0%,30%[57 µM],6%[59 µM],8%,.
CC(C)(c1ccc(O)c([N+](=O)[O-])c1)c1ccc(O)c([N+](=O)[O-])c1,56µM*,.,?,.,11%,.
O=C(N/C=N/O)C1=NOC(CNc2ncc(C(F)(F)F)cc2Cl)C1 (stereo not given),-4%,-10%,11%,45µM*,10%,.
Cc1ccccc1-n1c(C)nc2ccccc21,-9%,10%,32%,5%[59 µM],-2%,5%
CCCCCCCCCCCCCCCC(=O)OC(CC(=O)O)C[N+](C)(C)C (stereo not given),-27%,4%,20%,32µM*!,1%,11%
CC[C@]12c3[nH]c4cc(-c5ccco5)ccc4c3CCN1C(=O)[C@@H](CC(=O)NCc1ccco1)C[C@@H]2C(=O)N1CCN(C(=O)c2ccco2)CC1,?,.,-25%,.,-1%,35µM*
Cc1nc2c(C(=O)NCc3ccc(F)cc3)c[nH]n2c(=O)c1Cl,-17%,3%,14%,50µM*,8%,3%
C=CCn1c(=O)c(C(=O)NCCNCC)c(O)c2ccccc21,-20%,?,39%,?,1%,1%
COC(=O)C1CCN(S(=O)(=O)CCNC(=O)c2cccc(OC)c2)CC1,-2%,9%,18%,35µM*,4%,-9%
CCN1CCN(C(=S)NC(=O)/C=C/c2cccs2)CC1,-10%,-3%,28%,50µM*,13%,16%
Cc1cc(Nc2ccccc2O)nc(C)n1,-17%,-12%,18%,-11%[59 µM],27%,.
COc1ccc(S(=O)(=O)Nc2ccc3c(c2)OCO3)cc1,-15%,-10%,19%,2%[59 µM],23%,-6%
COc1ccc2ccccc2c1C1CC(=O)N2CN(C3CCCCC3)CSC2=C1C#N (stereo not given),?,?,?,1.6µM*,-17%,-14%
Cn1c(COc2ccccc2O)[n+](C)c2ccccc21,-8%,3%,48%,-5%,0%,.
CC(=O)N(C)/C=C1\Sc2ccccc2C1=O,1%,-29%,31%,3%,3%,-3%
CCc1cccc(CC)c1NC(=O)CNCc1cccs1,25µM*,56µM*,71µM*,35µM*,-12%,.
CC(C)(C)OC(=O)N1CCC(c2c(C(=O)NCc3ccccn3)cnn2-c2ccccc2)CC1,-15%,7%[57.1 µM],34%,8%[59 µM],-15%,.
Cc1ccc(CC2CC(=O)N(CCc3ccccc3)C2=O)cc1 (stereo not given),16%,14%,65%,52%,0%,14%
Cc1cc(C)c2c(=O)cc(C(=O)Nc3sc4c(c3C#N)CCCC4)oc2c1,-11%,-25%,9%,-1%[59 µM],3%,.
Cc1ccccc1N(C(=O)c1ccccn1)C(C(=O)NCc1ccccc1)c1ccncc1 (stereo not given),-7%,-10%,36%,45%,-4%,.
O=C(COC(=O)/C=C/c1cccc(F)c1)Nc1ccc2[nH]c(=O)[nH]c2c1,-3%,-2%,15%,-37%[59 µM],-6%,-3%
COc1ccc(Cl)cc1Nc1ccc2cc(S(=O)(=O)N3CCCCC3)ccc2n1,46%,9%,68%,5µM*,-7%,.
COc1ccc(/C=C2\SC(=S)N(C(Cc3ccccc3)C(=O)O)C2=O)cc1 (stereo not given),?,40µM*,?,25µM*,-11%,?
CCN(C(=O)CSc1nnc(NCCOC)s1)c1c(N)n(Cc2ccccc2)c(=O)[nH]c1=O,-10%,.,45%,.,23%,.
Cc1cc(C)c2sc(NNC(=O)c3ccc(S(=O)(=O)N4CCc5ccccc5C4)cc3)nc2c1,3.5µM*,5.6µM*,5%,?,22%,?
Cc1ccc(C)c(N2CCN(C(=O)C3CCN(S(=O)(=O)c4cn(C)cn4)CC3)CC2)c1,-21%,-13%,-12%,7%[59 µM],-7%,.
